The whole screen tested about 230,000 compounds, of which about 1,500 (0.65%) were called active.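 Rule for the calls: active = pattern-corrected inhibition of lipid staining of at least 50% with the nuclear-stain viability signal not falling by more than 50%; inactive = the rest, inconclusive results apart.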 For the sample, actives were picked, then their nearest neighbours and some compounds at random.
Test: TAG lipid buildup reduction in H9c2 cells – cell-based, uHTS, fluorescence, primary screen (AID 651582);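 for inhibition: 0% = DMSO wells and 100% = triacsin C control wells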
Settings: Nile Red lipid (TAG) fluorescence, at 12.5 µM, cells loaded with 200 µM oleic acid; DAPI nuclei signal change (viability), lower = more cytotoxic: measured here: DAPI nuclei count viability; inhibition: stronger effect = higher value
In the case of CC(=O)Nc1ccc(-c2ccnc3c2CC(C(=O)NC(C)C)O3)cc1 (stereo not given), the DAPI nuclei signal change (viability), lower = more cytotoxic is reported as -1.71% and the inhibition is reported as -1.68% (inactive).
With O=C1c2ccccc2C(=O)c2c1cccc2N1CCN(Cc2ccccc2)CC1 the DAPI nuclei signal change (viability), lower = more cytotoxic was 4.09% and the inhibition was 114% (active).
In the case of COc1ccc(Oc2c(Cl)cnn(-c3ccccc3)c2=O)cc1, the DAPI nuclei signal change (viability), lower = more cytotoxic is reported as 2.85% and the inhibition is reported as -4.37% (inactive).
For COC(=O)c1ccc(NCc2cc(O)ccc2O)cc1, the DAPI nuclei signal change (viability), lower = more cytotoxic was -40.6% and the inhibition was 54.7% (active).
With COc1ccc(Cl)cc1NC(=O)CN(C)C(=O)c1cc(-c2cccs2)nn1-c1ccccc1 the DAPI nuclei signal change (viability), lower = more cytotoxic was 3.57% and the inhibition was 2.51% (inactive).
In the case of COc1ccc(NC(=O)CN(C)CC(=O)Nc2cccc(C(F)(F)F)c2)cc1, the DAPI nuclei signal change (viability), lower = more cytotoxic is reported as 6.16% and the inhibition is reported as -9.17% (inactive).
With Cc1c(C(=O)NNC(=O)c2ccncc2)oc2ccccc12 the DAPI nuclei signal change (viability), lower = more cytotoxic was -11% and the inhibition was 8.91% (inactive).
In the case of COc1cc(OC)cc(C(=O)NNC(=O)CCOc2ccccc2OC)c1, the DAPI nuclei signal change (viability), lower = more cytotoxic is reported as -6.59% and the inhibition is reported as 7.42% (inactive).
With Cc1ccccc1NC(=O)CSc1nc2ccc(Nc3nc(N4CCOCC4)nc(N4CCOCC4)n3)cc2s1 the DAPI nuclei signal change (viability), lower = more cytotoxic was -7.17% and the inhibition was 62.6% (active).
In the case of COc1ccc2nc(SCC(=O)Nc3c(C)cc(C)cc3C)[nH]c2c1, the DAPI nuclei signal change (viability), lower = more cytotoxic is reported as -8.51% and the inhibition is reported as 24.4% (inactive).
For O=C(Nc1ccc(C(=O)N2CCCCC2)cc1)c1cccc([N+](=O)[O-])c1, the DAPI nuclei signal change (viability), lower = more cytotoxic was 5.03% and the inhibition was 3.82% (inactive).
In the case of CSc1nc2ccc(NC(=O)c3c(F)cccc3F)cc2s1, the DAPI nuclei signal change (viability), lower = more cytotoxic is reported as 1.73% and the inhibition is reported as -11.3% (inactive).
For C(=N/Nc1cc(N2CCOCC2)nc(N2CCOCC2)n1)/c1ccccc1, the DAPI nuclei signal change (viability), lower = more cytotoxic was -80.2% and the inhibition was 126% (inactive).
With O=C(COc1ccc(Br)cc1)OCC(=O)c1ccc[nH]1 the DAPI nuclei signal change (viability), lower = more cytotoxic was 0.498% and the inhibition was -0.551% (inactive).
In the case of CC(=O)c1sc(NC(=O)c2ccc(C)cc2)nc1C, the DAPI nuclei signal change (viability), lower = more cytotoxic is reported as -3.26% and the inhibition is reported as -5.37% (inactive).
For Cc1ccsc1/C=N/Nc1ccc(Cl)nn1, the DAPI nuclei signal change (viability), lower = more cytotoxic was -14% and the inhibition was 5.97% (inactive).
In the case of OCCCNc1nccc(-c2cc(Nc3cccc(Cl)c3)ncn2)n1, the DAPI nuclei signal change (viability), lower = more cytotoxic is reported as -53.6% and the inhibition is reported as 91.3% (inactive).
With COc1cc(NC(=O)c2cc(-c3ccc(F)cc3OC(C)C)n[nH]2)cc(OC)c1OC the DAPI nuclei signal change (viability), lower = more cytotoxic was -6.58% and the inhibition was 5.57% (inactive).
With O=C(Nc1ccc(Br)cn1)c1ccc([N+](=O)[O-])o1 the DAPI nuclei signal change (viability), lower = more cytotoxic was -72.2% and the inhibition was 83.9% (inactive).
For CC(C)n1cnc2c(Nc3cccc(Cl)c3)nc(N(CCO)CCCO)nc21, the DAPI nuclei signal change (viability), lower = more cytotoxic was -20.3% and the inhibition was 56.1% (active).
In the case of COc1ccc(C(=O)OCC(=O)Nc2cc(C)on2)cc1F, the DAPI nuclei signal change (viability), lower = more cytotoxic is reported as -5.17% and the inhibition is reported as 7.73% (inactive).
For Cc1ccc(S(=O)(=O)N2CCN(C(=O)c3cc(S(=O)(=O)N4CCOCC4)ccc3F)CC2)cc1, the DAPI nuclei signal change (viability), lower = more cytotoxic was -10.8% and the inhibition was 2.68% (inactive).
In the case of O=CNc1cc(-c2ccc(C(=O)N3CCOCC3)cc2)cn2c(-c3ccc(F)cc3)cnc12, the DAPI nuclei signal change (viability), lower = more cytotoxic is reported as -10.1% and the inhibition is reported as 16.1% (inactive).
For N#Cc1ccc(Oc2ccc(C(F)(F)F)cc2NC(=O)c2ccc(F)cc2)cc1, the DAPI nuclei signal change (viability), lower = more cytotoxic was 4.06% and the inhibition was -7.23% (inactive).
With CC1CCN(C(=S)c2cccc([N+](=O)[O-])c2)CC1 the DAPI nuclei signal change (viability), lower = more cytotoxic was 4.33% and the inhibition was -2.26% (inactive).
For Cc1ccccc1-c1cc(C(=O)NCc2cccs2)n(CC2CC(c3cccnc3)=NO2)n1 (stereo not given), the DAPI nuclei signal change (viability), lower = more cytotoxic was -34.7% and the inhibition was -1.76% (inactive).
For COc1cc(OC)c2ccc(=O)oc2c1C(CCN1CCN(c2ccccc2)CC1)c1ccc2c(c1)OCO2 (stereo not given), the DAPI nuclei signal change (viability), lower = more cytotoxic was 10.1% and the inhibition was 25.2% (inactive).
With COc1cc(Cn2c3ccc(NC(=O)CC(C)c4ccccc4)cc3c(=O)n2C)ccc1F (stereo not given) the DAPI nuclei signal change (viability), lower = more cytotoxic was 6.84% and the inhibition was 4.12% (inactive).
With COc1ccc2c(c1)O/C(=C\c1ccccc1O)C2=O the DAPI nuclei signal change (viability), lower = more cytotoxic was 4.81% and the inhibition was -5.85% (inactive).
With O=C1c2ccccc2C(=O)c2c1cccc2N1CCN(C/C=C/c2ccccc2)CC1 the DAPI nuclei signal change (viability), lower = more cytotoxic was 3.54% and the inhibition was 59.1% (active).
For COC(=O)c1ccc(-c2c(-c3ccccc3)ncc3cc(OC)c(OC)cc23)cc1, the DAPI nuclei signal change (viability), lower = more cytotoxic was -46.2% and the inhibition was 70.6% (active).
With O=C1CC2(CCN(C(=O)COc3ccc(F)cc3)CC2)Oc2ccccc21 the DAPI nuclei signal change (viability), lower = more cytotoxic was -14.6% and the inhibition was 21.4% (inactive).
In the case of O=C(Cc1cccc2ccccc12)Nc1ccc2oc(-c3ccccc3)nc2c1, the DAPI nuclei signal change (viability), lower = more cytotoxic is reported as -5.68% and the inhibition is reported as 55.2% (active).
With O=[N+]([O-])c1cccc(C=NN=Cc2ccccc2O)c1 the DAPI nuclei signal change (viability), lower = more cytotoxic was -6.09% and the inhibition was 3.14% (inactive).
For CC(C)C[C@H](CO)Nc1nc(N(C)c2cccc(Cl)c2)c2ncn(C(C)C)c2n1, the DAPI nuclei signal change (viability), lower = more cytotoxic was -1.92% and the inhibition was -3.43% (inactive).
In the case of CCCCc1ccc(S(=O)(=O)NC(=O)C2(C)CCN2C(=O)c2c(C)noc2C)cc1 (stereo not given), the DAPI nuclei signal change (viability), lower = more cytotoxic is reported as 2.79% and the inhibition is reported as 0.354% (inactive).
For CCN(CC)C(=O)CN(c1cccc([N+](=O)[O-])c1)S(=O)(=O)c1ccccc1, the DAPI nuclei signal change (viability), lower = more cytotoxic was -11.2% and the inhibition was 5.09% (inactive).
With Clc1ccc(N/N=C/c2cccs2)nn1 the DAPI nuclei signal change (viability), lower = more cytotoxic was 3.1% and the inhibition was -6.69% (inactive).
In the case of Cc1cccc(-n2ncc(Cl)c(Cl)c2=O)c1, the DAPI nuclei signal change (viability), lower = more cytotoxic is reported as -35.3% and the inhibition is reported as 75.4% (active).
In the case of COc1ccc(NC(=O)CSc2nnc(C3CC3)n2C)cc1S(=O)(=O)N1CCCCC1, the DAPI nuclei signal change (viability), lower = more cytotoxic is reported as 9.15% and the inhibition is reported as -10.9% (inactive).

— PubChem BioAssay AID651582 (Sanford-Burnham Center for Chemical Genomics, 2012)
